Assay [1] in a line: antimalarial activity against Dd2 strain (AID 2302;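 active means growth inhibition above 50% at the single 2 µM test dose, taken to imply half-maximal potency below 2 µM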;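 further: 0% = DMSO untreated growth and 100% = chloroquine plus artemisinin killed control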). The settings on record: P. falciparum Dd2 in RBCs, LDH growth readout, 72 h; at 2 µM; active compounds read high.
Assay [2] can be described thus: human hepatoma cell viability loss – ATP luminescence, cytotoxicity control for P. falciparum antimalarial project, primary screen (AID 2303;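 active means inhibition above 50%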;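 further: 0% = DMSO wells and 100% = digitonin-killed cells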). The settings on record: HepG2 viability, 24-48 h, at 10 µM, active compounds read high.
Assay [3] has as its target L-lactate dehydrogenase (Plasmodium falciparum (isolate CDC / Honduras)) (UniProt Q27743). Nature of the assay: PfLDH activity inhibition – cell lysate, 3D7 strain, counter-screen for P. falciparum growth inhibition project (AID 2304).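 Further: 0% = vehicle and 100% = reference inhibitor.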 The settings on record: P. falciparum 3D7 crude extract, LDH APAD/NBT absorbance; at 2 µM; active compounds read high. (In general: Counterscreens check selectivity or assay interference.)

A short description of assay [4]: inhibition of 3D7 malaria parasite growth – strain 3D7 (AID 2306).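 Further: 0% = DMSO wells and 100% = chloroquine plus artemisinin control wells.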 Particulars: P. falciparum 3D7 erythrocytic growth, LDH absorbance, 72 h; at 2 µM; active compounds read high.
Assay [5] deals with Calcium-dependent protein kinase 1 (Plasmodium falciparum (isolate 3D7)) (UniProt P62344). Description: PfCDPK1 kinase inhibitors, biochemical, TCAMS library (AID 1159585; cut-off not given, nearly all actives have IC50 up to about 0.98 µM;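 further: inhibitors leave more ATP so luminescence rises with inhibition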). The settings on record: recombinant PfCDPK1, Kinase-Glo ATP depletion luminescence. A general note: In Kinase-Glo more light means more ATP remaining.
Chain of Calcium-dependent protein kinase 1 (Plasmodium falciparum (isolate 3D7)) (P62344 whole entry, looked up): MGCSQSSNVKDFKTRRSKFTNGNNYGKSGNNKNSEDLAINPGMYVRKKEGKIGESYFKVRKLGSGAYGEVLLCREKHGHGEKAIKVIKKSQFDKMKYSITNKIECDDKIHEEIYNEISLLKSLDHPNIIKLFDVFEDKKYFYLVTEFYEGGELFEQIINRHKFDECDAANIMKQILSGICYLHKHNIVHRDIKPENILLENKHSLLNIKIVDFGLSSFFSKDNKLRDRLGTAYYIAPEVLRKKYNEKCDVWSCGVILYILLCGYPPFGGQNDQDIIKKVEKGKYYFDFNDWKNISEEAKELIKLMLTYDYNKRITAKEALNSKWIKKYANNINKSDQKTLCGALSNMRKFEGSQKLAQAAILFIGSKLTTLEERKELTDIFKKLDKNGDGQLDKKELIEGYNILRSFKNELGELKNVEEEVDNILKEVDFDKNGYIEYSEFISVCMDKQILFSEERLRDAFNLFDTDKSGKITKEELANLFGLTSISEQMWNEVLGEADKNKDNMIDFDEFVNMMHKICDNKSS
The target in assay [6] is Plasmodium falciparum protein kinase 6 (PK6, PF3D7_1337100) (UniProt Q8IDW1). Description: PfPK6 kinase inhibitors, biochemical, TCAMS library (AID 1159586). Particulars: recombinant PfPK6, Kinase-Glo ATP depletion luminescence.
Chain of Plasmodium falciparum protein kinase 6 (PK6, PF3D7_1337100) (Q8IDW1 1-305): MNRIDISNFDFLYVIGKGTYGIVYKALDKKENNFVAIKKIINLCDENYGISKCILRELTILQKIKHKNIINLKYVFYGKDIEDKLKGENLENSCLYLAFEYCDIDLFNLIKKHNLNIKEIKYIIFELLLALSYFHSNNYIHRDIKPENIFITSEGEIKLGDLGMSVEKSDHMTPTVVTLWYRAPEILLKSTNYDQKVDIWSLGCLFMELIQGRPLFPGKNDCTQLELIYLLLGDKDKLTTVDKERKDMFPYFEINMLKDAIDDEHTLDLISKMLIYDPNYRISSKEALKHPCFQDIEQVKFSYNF
The target in assay [7] is Protein kinase 7 (PK7), Plasmodium falciparum 3D7 (PF3D7_0213400) (UniProt Q7YTF7). Description: inhibition of Plasmodium PK7 catalytic activity – biochemical, TCAMS antimalarial set, Kinase-Glo luminescence (AID 1159587). The settings on record: recombinant PfPK7, Kinase-Glo ATP depletion luminescence.
Chain of Protein kinase 7 (PK7), Plasmodium falciparum 3D7 (PF3D7_0213400) (Q7YTF7 1-343): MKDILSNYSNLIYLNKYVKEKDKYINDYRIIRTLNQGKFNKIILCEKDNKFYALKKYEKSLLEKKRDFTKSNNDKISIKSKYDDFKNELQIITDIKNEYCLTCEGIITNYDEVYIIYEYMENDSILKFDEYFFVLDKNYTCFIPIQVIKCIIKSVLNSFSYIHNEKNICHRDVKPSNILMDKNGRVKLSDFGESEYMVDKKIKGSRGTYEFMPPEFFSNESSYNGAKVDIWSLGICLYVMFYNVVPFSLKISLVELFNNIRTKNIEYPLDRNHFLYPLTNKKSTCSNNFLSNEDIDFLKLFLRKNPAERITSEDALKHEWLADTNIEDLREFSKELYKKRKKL
The target of assay [8] is Calcium-dependent protein kinase 4 (Plasmodium falciparum (isolate 3D7)) (UniProt Q8IBS5). Nature of the assay: PfCDPK4 kinase inhibitors, biochemical, TCAMS library (AID 1159588; cut-off not given, nearly all actives have IC50 up to about 0.91 µM). Particulars: recombinant PfCDPK4, Kinase-Glo ATP depletion luminescence.
Chain of Calcium-dependent protein kinase 4 (Plasmodium falciparum (isolate 3D7)) (Q8IBS5 whole entry, looked up): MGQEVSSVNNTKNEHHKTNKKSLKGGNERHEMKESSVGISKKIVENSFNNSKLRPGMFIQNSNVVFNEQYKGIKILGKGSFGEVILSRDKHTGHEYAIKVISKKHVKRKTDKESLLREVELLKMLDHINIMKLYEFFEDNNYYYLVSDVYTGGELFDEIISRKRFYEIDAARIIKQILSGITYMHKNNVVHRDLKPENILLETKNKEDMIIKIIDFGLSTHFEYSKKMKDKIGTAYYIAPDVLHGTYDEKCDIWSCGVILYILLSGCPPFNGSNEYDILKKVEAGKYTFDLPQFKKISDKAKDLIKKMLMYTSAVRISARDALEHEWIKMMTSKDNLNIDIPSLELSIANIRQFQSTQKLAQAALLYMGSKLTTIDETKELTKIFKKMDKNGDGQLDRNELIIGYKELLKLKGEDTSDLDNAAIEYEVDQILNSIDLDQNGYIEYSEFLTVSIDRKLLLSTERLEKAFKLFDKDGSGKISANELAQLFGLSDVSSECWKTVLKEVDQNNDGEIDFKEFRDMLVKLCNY

SMILES strings stand for the structures. Values without a mark were called inactive. For part of these data: Measured potencies and affinities stand elsewhere. Active and inactive are the calls of the source. Unless noted, how the calls were made is not given here.

Chain of L-lactate dehydrogenase (Plasmodium falciparum (isolate CDC / Honduras)) (Q27743 whole entry, looked up): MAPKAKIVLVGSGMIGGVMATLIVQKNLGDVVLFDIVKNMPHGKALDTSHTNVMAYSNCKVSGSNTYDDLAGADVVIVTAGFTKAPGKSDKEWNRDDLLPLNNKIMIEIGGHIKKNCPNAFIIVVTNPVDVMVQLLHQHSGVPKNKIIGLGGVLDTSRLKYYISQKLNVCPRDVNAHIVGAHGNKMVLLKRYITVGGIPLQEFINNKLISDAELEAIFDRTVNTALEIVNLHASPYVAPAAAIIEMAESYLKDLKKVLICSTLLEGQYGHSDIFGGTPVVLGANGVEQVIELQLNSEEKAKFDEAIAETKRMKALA

`CCOc1ccccc1N1CCN(CCCNC(=O)/C(=C/C=C/c2cc3cc(Cl)c(Cl)cc3[nH]2)OC)CC1`: the growth inhibition was 93% (active) in assay [1] and 98% (active) in assay [4]. Moreover, the inhibition in assay [2] was 45%; in assay [3], -4%. The result in assay [5], in assay [6], in assay [7] and in assay [8] was inactive.
On to `CC1CN=C(c2cccc(NC(=O)Nc3cccc(C4=NCC(C)N4)c3)c2)N1` (stereo not drawn), for which the values for the growth inhibition in assay [1] and in assay [4] were 98% (active) and 94% (active), respectively. Further, the inhibition in assay [2] was 7%; in assay [3], -3%. For the same compound, the outcome in assay [5], in assay [6], in assay [7] and in assay [8] was inactive.
For the compound `COc1ccc(NC(=O)/C=C/c2ccc(-c3ccccc3)cc2)cc1N1CCN(C)CC1`, the growth inhibition in assay [1] is 46%; in assay [4], 90% (active). The inhibition in assay [2] is 21%; in assay [3], 6%. The result in assay [5], in assay [6], in assay [7] and in assay [8] was inactive.
`Oc1ccc(CCNCCCCCCNCCCc2ccc(Cl)cc2)cc1O`: the growth inhibition in assay [1] is 3%; in assay [4], 87% (active). Further, the inhibition in assay [2] is 13%; in assay [3], -2%. The outcome in assay [5], in assay [6], in assay [7] and in assay [8] was inactive.
For the compound `O=C(Nc1ccsc1)Nc1cccc(-c2cccc(-c3nc4ccc(C(F)(F)F)cc4[nH]3)c2)c1`, the growth inhibition in assay [1] was 101% (active); in assay [4], 102% (active). Besides, the results for the inhibition in assay [2] and in assay [3] were 76% (active) and -7%, respectively. Moreover, the outcome in assay [5], in assay [6], in assay [7] and in assay [8] was inactive.
Turning to `CC(=O)c1sc(Cc2nc3ccccc3s2)nc1C`, the growth inhibition is 88% (active) in assay [1] and 94% (active) in assay [4]. In addition, the inhibition was -13% in assay [2] and 1% in assay [3]. Besides, the result in assay [5], in assay [6], in assay [7] and in assay [8] was inactive.
With `COCCNCc1ccc(-c2ccc(CNC3CCN(Cc4ccccc4)CC3)cc2)cc1`, the growth inhibition was 61% (active) in assay [1] and 100% (active) in assay [4]. Besides, the inhibition in assay [2] was 22%; in assay [3], -4%. Moreover, the outcome in assay [5], in assay [6], in assay [7] and in assay [8] was inactive.
Consider `COc1cccc2sc(N3CCN(C(=O)c4ccc([N+](=O)[O-])o4)CC3)nc12`, for which the growth inhibition in assay [1] was 67% (active); in assay [4], 95% (active). The inhibition in assay [2] was -17%; in assay [3] it was 1%. Besides, the result in assay [5], in assay [6], in assay [7] and in assay [8] was inactive.
Regarding `Cc1ccc(-c2ccc3c(c2)C=C(C(=O)NC2CCN(CCNC(=O)c4cccc(C(F)(F)F)c4)CC2)CCC3)cc1`, the growth inhibition was 56% (active) in assay [1] and 100% (active) in assay [4]. In addition, the figures for the inhibition in assay [2] and in assay [3] were 25% and -3%, respectively. The outcome in assay [5], in assay [6], in assay [7] and in assay [8] was inactive.
As for `Fc1cc(Cl)ccc1Nc1ccnc(Nc2ccc3cn[nH]c3c2)n1`, the values for the growth inhibition in assay [1] and in assay [4] were 56% (active) and 97% (active), respectively. Further, the inhibition is 8% in assay [2] and -3% in assay [3]. The outcome in assay [5], in assay [6], in assay [7] and in assay [8] was inactive.
Consider `O=C(/C=C/c1ccc([N+](=O)[O-])cc1)N1CCC(NS(=O)(=O)c2cccc(C(F)(F)F)c2)CC1`, for which the growth inhibition in assay [1] was 8%; in assay [4], 94% (active). Also, the values for the inhibition in assay [2] and in assay [3] were -2% and -1%, respectively. The result in assay [5], in assay [6], in assay [7] and in assay [8] was inactive.
Take `CN(C)C(CNC(=O)c1cc(-c2ccncc2)c(-c2ccc(NC(=O)Nc3cccc(F)c3)cc2)o1)c1ccccc1` (stereo not drawn): the growth inhibition is 99% (active) in assay [1] and 100% (active) in assay [4]. Also, the inhibition in assay [2] was 11%; in assay [3] it was 3%. The result in assay [5], in assay [6], in assay [7] and in assay [8] was inactive.
Take `CN1CCN(c2ccc(-c3cccc(NC(=O)c4ccc5ccccc5c4)c3)nn2)CC1`: the growth inhibition is 26% in assay [1] and 94% (active) in assay [4]. Further, the results for the inhibition in assay [2] and in assay [3] were 17% and -2%, respectively. Besides, the outcome in assay [5], in assay [6], in assay [7] and in assay [8] was inactive.
On to `Cc1c(CCc2cccc(F)c2F)[nH]c2ccccc2c1=O`, for which the results for the growth inhibition in assay [1] and in assay [4] were 90% (active) and 91% (active), respectively. The inhibition in assay [2] is 41%; in assay [3], 2%. Besides, the result in assay [5], in assay [6], in assay [7] and in assay [8] was inactive.
On to `Cc1cccc2[nH]c(-c3cccc(-c4cccc(NC(=O)c5csnn5)c4)c3)nc12`, for which the growth inhibition in assay [1] was 49%; in assay [4], 98% (active). The inhibition was 10% in assay [2] and 1% in assay [3]. The outcome in assay [5], in assay [6], in assay [7] and in assay [8] was inactive.
For the compound `COCCNCc1cccc(-c2ccc(CNC3CCN(Cc4ccccc4)CC3)cc2)c1`, the figures for the growth inhibition in assay [1] and in assay [4] were 97% (active) and 100% (active), respectively. Moreover, the inhibition in assay [2] is 34%; in assay [3] it was -7%. The outcome in assay [5], in assay [6], in assay [7] and in assay [8] was inactive.
As for `CCN1CCC(N2CCC(C(=O)Nc3cccc(-c4cccc(Cl)c4)c3)CC2)CC1`, the growth inhibition in assay [1] is 82% (active); in assay [4] it was 91% (active). Further, the inhibition in assay [2] was 54% (active); in assay [3], -1%. Moreover, the outcome in assay [5], in assay [6], in assay [7] and in assay [8] was inactive.
Turning to `Cc1ccc(NC(=O)Nc2ccc(I)c(OCCN(C)C)c2)cc1Cl`, the growth inhibition was 22% in assay [1] and 98% (active) in assay [4]. Besides, the inhibition in assay [2] was 11%; in assay [3] it was -4%. The result in assay [5], in assay [6], in assay [7] and in assay [8] was inactive.
Regarding `Nc1nc(N)c2c(ccc3c2ccn3Cc2ccccc2)n1`, the figures for the growth inhibition in assay [1] and in assay [4] were 94% (active) and 96% (active), respectively. For the same compound, the inhibition was 64% (active) in assay [2] and -8% in assay [3]. The outcome in assay [5], in assay [6], in assay [7] and in assay [8] was inactive.
Turning to `NC(=O)c1ccccc1OCC(=O)Nc1cccc(-c2ccc(-c3nc4ccc(C(F)(F)F)cc4[nH]3)cc2)c1`, the figures for the growth inhibition in assay [1] and in assay [4] were 17% and 92% (active), respectively. Besides, the inhibition in assay [2] is 58% (active); in assay [3], -2%. For the same compound, the result in assay [5], in assay [6], in assay [7] and in assay [8] was inactive.
As for `COCCNCc1ccc(-c2ccc3c(Nc4ccc(F)cc4Cl)ccnc3c2)o1`, the growth inhibition in assay [1] and in assay [4] was 100% (active) each time. Besides, the inhibition is 22% in assay [2] and 2% in assay [3]. The outcome in assay [5], in assay [6], in assay [7] and in assay [8] was inactive.

One may read the inhibition as the relative decrease from the control value, in per cent.

The values above are taken from PubChem BioAssay.
